# High-throughput results (PubChem BioAssay)
# KDM5B inhibitor = Primary screen for KDM5B Histone Demethylases FDH-coupled qHTS. KDM5B demethylase, FDH-coupled NADH fluorescence (FDH is formaldehyde dehydrogenase). Potency, µM (doses to about 57.7 µM), usual class: inhibitors. 220,000 compounds, 2.6% hits. AID 1347165, 2019; further: potency means the concentration at half of the fitted maximal effect; 0% is about no effect; nearly all actives have a fitted effect of over 70% in size
#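 Here, H3K4me3 peptide (12.5 µM in substrate mix) is demethylated by KDM5BΔAP, 200 nM final, after 10 min compound exposure. Formaldehyde product is coupled through FDH (0.25 U/mL in mix) to NADH fluorescence; 30-min ΔRFU feeds dose-response curves.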
# IP6K1 inhibitor = Primary qHTS assay for small molecule inhibitors of Inositol hexaphosphate kinase 1 (IP6K1); Inositol hexakisphosphate kinase 1 (Homo sapiens), Q92551; IP6K1 kinase, ADP-Glo luminescence, 2 h; active compounds read low; activity change, % (series mostly up to about 58 µM); 140,000 compounds, 0.81% hits; in the data active means activity change below about -25%; further: on the % scale 0 is the no-effect control and ±100 the full control effect
# Target sequence (Q92551 whole entry, looked up): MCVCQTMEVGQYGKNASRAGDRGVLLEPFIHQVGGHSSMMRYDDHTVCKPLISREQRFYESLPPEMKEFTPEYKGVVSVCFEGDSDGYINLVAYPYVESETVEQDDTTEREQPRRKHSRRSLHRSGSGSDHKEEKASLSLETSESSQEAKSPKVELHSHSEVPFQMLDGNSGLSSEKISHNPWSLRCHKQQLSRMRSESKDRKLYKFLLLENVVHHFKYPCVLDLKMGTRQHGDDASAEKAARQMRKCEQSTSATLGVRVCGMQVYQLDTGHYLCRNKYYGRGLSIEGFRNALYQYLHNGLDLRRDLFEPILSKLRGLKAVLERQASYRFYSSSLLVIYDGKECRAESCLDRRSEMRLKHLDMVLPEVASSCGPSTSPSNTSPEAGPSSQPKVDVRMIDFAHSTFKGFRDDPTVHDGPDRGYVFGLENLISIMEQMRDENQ
#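 ADP-Glo luminescence measures ADP made by human IP6K1 during a 2 h RT reaction with ATP/IP6 (mix at 1.3 mM/130 uM); top library doses 57.5 and 19.1 uM final.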
# IP6K1 inh cnf = Confirmatory qHTS assay for small molecule inhibitors of Inositol hexaphosphate kinase 1 (IP6K1) | shares compounds with IP6K1 inhibitor | recombinant IP6K1 kinase, ADP-Glo luminescence, 2 h | Potency, µM (doses to about 49 µM), inactives show at the highest dose activity change, negative = inhibition, most hits filed as inhibitors | 1,200 compounds, 13% hits | AID 1645852, 2021; further: potency means the concentration at half of the fitted maximal effect; on the % scale 0 is the no-effect control and ±100 the full control effect; nearly all actives have a fitted effect of over 65% in size
# Numbers without * were called inactive; i = inactive; ? = inconclusive; · = not tested or not shown. An excerpt weighted towards active compounds, which were near 2.7% of everything screened. Unless noted, the call rests on the fitted dose curve; in most records, active means well fitted inhibition curve with a large enough effect; inconclusive means small, poorly fitted or top-dose-only effect; inactive means no such curve, though single readings can be large or run the other way.
SMILES,KDM5B inhibitor,IP6K1 inhibitor,IP6K1 inh cnf
CC(C)c1noc([C@@H]2C[C@@H](O)CN2Cc2ccc(N(C)C)cc2)n1,i,-6.1,·
COc1ccccc1CCC(=O)N1CCN(c2cc(-c3ccc(Cl)cc3)[nH]n2)CC1,?,4.7,·
O=S(=O)(NCC1Cn2cccc2CN1Cc1ccccc1)c1ccccc1 (stereo not given),·,-0.3,·
COc1ncccc1-c1nc(-c2c(C)noc2C)cc2cc(CN(C)C)oc12,?,-9.7,·
O=C(Nc1ccc(N2CCC(N3CCCCC3)CC2)c(C(=O)O)c1)c1ccccc1,?,-37.0*,?
CN(CCOC(=O)c1ccccc1Br)C(C)(C)C,i,·,·
COc1cccc(N2C(=O)NC(=NC3CCCCC3)C23CCCN(CC2CCCCC2)C3)c1 (stereo not given),?,-25.6*,?
OCCOCCN1CCN(C(c2ccccc2)c2ccc(Cl)cc2)CC1 (stereo not given),·,-31.1*,3.66µM*
O=C(N[C@@H]1CCOC[C@H]1Oc1cccc(F)c1)c1cnc2ccccn2c1=O,35.5µM*,-42.4*,-3.5%
O=S(=O)(c1ccccc1)c1nnn2c1nc(N1CCCCC1)c1ccccc12,?,-4.1,·
COc1ccc(NC(=O)c2[nH]nc3c2CSc2ccccc2-3)c(OC)c1,i,-43.8*,-5.6%
CCc1nnsc1C(=O)NC(C)c1ccc(OC(C)C)c(OC)c1 (stereo not given),i,·,·
O=C(NCCO)c1cccc(-c2cc(Nc3ccc(OC(F)(F)F)cc3)ncn2)c1,·,-20.9,·
COc1ccc(CNC(=O)c2cc3c(-c4ccccc4F)nn(C)c3s2)cc1,?,-36.3*,?
CCN1c2cc(C(=O)Nc3ccc4c(c3)OCCO4)ccc2C(=O)N2CCCC21 (stereo not given),?,40.1,·
O=C(CCc1ccnc(N2CCCC2)c1)NCc1ccccc1Cl,?,15.6,·
CC(C)c1ccc(CNC(=O)c2cc3n(n2)CC(c2ccc4c(c2)OCO4)OC3)cc1 (stereo not given),?,-4.5,·
CC(C)NC(=O)c1nc2cccnc2n(CCc2ccccc2)c1=O,·,-11.9,·
N#Cc1cccnc1N1CCCC(CO)(CCCc2ccccc2)C1 (stereo not given),?,5.0,·
Cc1nc2cc(NC(=O)C3CC(=O)N(c4cccc5ccccc45)C3)ccc2o1 (stereo not given),i,·,·
COc1cc([C@H]2Oc3cc([C@H]4Oc5cc(O)cc(O)c5C(=O)[C@@H]4O)ccc3O[C@@H]2CO)ccc1O,·,-78.7*,7.31µM*
COc1ccc(-c2nc(SC(C)C(=O)NC3CC3)n[nH]2)c(OC)c1 (stereo not given),i,·,·
COc1ccc(Oc2coc3cc(OCc4ccc([N+](=O)[O-])cc4)ccc3c2=O)cc1,i,·,·
CCCCn1c(=O)c(C(=O)NCCc2ccc(F)cc2)nc2cccnc21,·,-26.5*,-10.3%
O=C(Nc1ccccc1F)NC1CCN(Cc2cccc(-c3cccs3)c2)CC1,·,-4.0,·
SMILES,KDM5B inhibitor,IP6K1 inhibitor,IP6K1 inh cnf
COc1ccc(CCNC(=O)c2cccnc2N2CC3CC(C2)[C@H]2CCCC(=O)N2C3)cc1OC (stereo not given in full),?,18.8,·
NC(=O)C1CCN(C(=O)c2cc(-c3ccccc3)nc3ccccc23)CC1,i,·,·
c1ccc(-c2noc(-c3ccccc3OC3CNC3)n2)cc1,i,14.7,·
O=Nc1c(-c2c(O)[nH]c3ccccc23)[nH]c2ccccc12,·,·,1.1%
CCN1CCN(C(c2ccc(F)cc2)c2sc3nc(-c4ccco4)nn3c2O)CC1 (stereo not given),i,-29.5*,?
Cc1c(NC(=O)c2sc3c([N+](=O)[O-])cccc3c2Cl)cccc1-c1nc2ccccc2o1,i,-27.9*,7.4%
Cc1nn(-c2ccccc2)c2c1C(C)N(C1CCN([S+](=O)([O-])c3ccccc3)C1)C2=O (stereo not given),·,-12.2,·
CCN(Cc1ccncc1)C(=O)c1cc(-c2cnc(C)nc2)nc2c(C)cccc12,?,-3.0,·
COc1ccc(-c2ccc3ncc4c(c3c2)n(-c2ccc(N3CCNCC3)c(C(F)(F)F)c2)c(=O)n4C)cn1,·,-15.2,-28.3%
COc1ccc(C2Cn3nnc(C(=O)N4CCN(C(=O)CCc5ccccc5)CC4)c3CO2)cc1 (stereo not given),?,-25.5*,21.0%
Cc1ccc(Cl)cc1NC(=O)CSCc1cnn(-c2ccccc2)c1-n1cccc1,i,24.9,·
N#C/C(=C\c1ccc(O)c(O)c1)C(=O)Nc1ccccc1,·,·,16.4µM*
COc1cccc(NC(=O)CC2C(=O)OCCN2Cc2ccccc2)c1 (stereo not given),i,-48.4*,-2.2%
COc1cccc(Nc2cc(-c3cccs3)nc3c(C)noc23)c1,35.5µM*,-25.2*,?
O=C(Nc1ncc([N+](=O)[O-])s1)c1ccccc1O,·,-30.7*,?
CN1CCN(c2nc3c(c(=O)[nH]2)CCN(Cc2ccc4[nH]ccc4c2)CC3)CC1,i,2.3,·
O=C(c1ccccc1F)N1CCC2(CC1)CC(=O)N(c1ccccc1)c1ccccc1O2,i,0.4,·
O=C(NC1CCN(c2ccc3nnc(-c4ccccc4)n3n2)C1)c1ccccc1Cl (stereo not given),·,11.9,·
Cn1cc(CNc2ccc(-c3nc(-c4cccc(C(F)(F)F)c4)no3)cn2)cn1,?,-32.6*,?
Cc1cn2nc(C(=O)NCc3ccc(Cl)cc3)cc2c(=O)[nH]1,i,9.9,·
COCC(=O)NC[C@H]1CCN(Cc2ccc(Cl)cc2)C[C@H]1N(C)C,i,11.7,·
Cc1noc(-c2nc(-c3cccc(C(F)(F)F)c3)no2)n1,i,-10.8,·
Cc1cc(-c2ccc(C)c(S(=O)(=O)N3CCC(C)CC3)c2)on1,?,-25.7*,-17.2%
COC(=O)c1c(-c2ccccc2)csc1NC(=O)CN1CCOCC1,i,·,·
CCOC(=O)N(C)CC(=O)NC1CCCCC1,i,·,·
SMILES,KDM5B inhibitor,IP6K1 inhibitor,IP6K1 inh cnf
COc1cc(S(=O)(=O)N2CCc3c(nc[nH]c3=O)C2)c(OC)cc1C,i,-30.2*,-4.4%
CCOC(=O)c1ccc(-c2ccc(/C=C/C(=O)c3cccc(N4CCOCC4)c3)o2)cc1,i,·,·
Cc1ccc(Cn2cc(-c3ccncc3)cc2C(=O)NC2CC2)cc1,i,6.4,·
Cc1ccc2c(C(=O)N3CCN(c4ccc(F)cc4)CC3)cc(NC(=O)C(C)C)cc2n1,?,21.8,·
Cc1ccc(Cl)cc1NC(=O)c1oc2c(c1C)-c1[nH]ncc1CC2,?,-39.7*,?
CN1CCC2(C1)CN(Cc1ccccc1)c1ccc(C(=O)Nc3ccn(C)n3)cc12 (stereo not given),?,7.0,·
Cc1nc2c(c(-c3ccc(O)cc3)n1)CN(Cc1ccc(F)cc1)CC2,i,-0.1,·
Fc1ccccc1CNc1cc(Cl)nc2ccnn12,i,8.9,·
CN(C)c1cccc(-c2nccc3c(=O)cc(-c4cn[nH]c4)oc23)c1,i,-14.4,·
